# Test results published in publication PMC5540273 (PLoS ONE, 2017).
# What was measured:
# ASK1 = tested on: T1, ASK1
# T1 construct: gene MAP3K5
# ARK5 = tested on: T2, ARK5
# T2 construct: gene NUAK1
# AMPK-alpha1 = tested on: T3, AMPK-alpha1
# T3 construct: gene PRKAA1
# 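Note: kd values determined as follow-up on hits from a single-replicate KINOMEscan panel screen.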
smiles,measurement,setting,value
O=C(Nc1ccc2c(c1)OCO2)NC1CCN(c2ccnc(Nc3ccc(F)cc3)n2)C1 (centres unmarked) [GSK1379724],Kd,AURKB,6900 nM
CCCc1ccc(S(=O)(=O)NC2CCN(c3ccnc(Nc4ccc(F)cc4)n3)C2)cc1 (centres unmarked) [GSK1379715],Kd,AKT2,> 10000 nM
Cc1cc(N2Cc3ccccc3C2)nc(Nc2ccc(S(=O)(=O)N3CCOCC3)cc2)n1.Cl [GSK1669917],Kd,AKT1,> 10000 nM
CC(C)(C)c1ccc(C(=O)Nc2cn3cc(Cl)ccc3n2)cc1,Kd,ASK1,1500 nM
C[C@@H]1CCCCN1c1cc(-c2ccc3c(N)n[nH]c3c2)nc(N)n1 [GSK2258759],Kd,AURKA,> 10000 nM
COc1ccccc1CNC(=O)c1cc(C(=O)c2ccccc2C)c[nH]1 [GSK364507],Kd,AURKA,> 10000 nM
Cc1c(Cn2ccn3c(=O)cc(N4CCOCC4)nc23)cccc1C(F)(F)F [GSK2289044],Kd,AKT3,> 10000 nM
COc1cc2ncn(-c3cc(OCC4CCCO4)c(C(N)=O)s3)c2cc1OC (centres unmarked) [GSK204607],Kd,AURKC,> 10000 nM
Cn1ccc2ncnc(Oc3ccc(Nc4nc5ccccc5[nH]4)cc3)c21,Kd,AURKB,59 nM
CS(=O)(=O)c1ccc(-c2nc3n(c2-c2ccncc2)CCC3)cc1 [SKF-105942],Kd,AKT2,> 10000 nM
Cc1ccc(C(=O)Nc2ccc(Nc3ccnc4cc(-c5ccccn5)ccc34)cc2O)cc1.Cl [GW440146],Kd,AURKB,290 nM
same,Kd,AURKC,500 nM
Cc1cc(NCC(c2ccccc2)c2ccccc2)nc(NCc2ccc(C(F)(F)F)cc2)n1 [GW497681],Kd,ADCK4,2300 nM
CCn1c(-c2cccnc2O)nc2cnccc21 [SB-736715],Kd,ADCK4,> 10000 nM
COc1cccc(-c2cc(-c3c[nH]nc3-c3ccccn3)ccn2)c1 [GW680338],Kd,AURKC,> 10000 nM
COc1cc(Nc2nccc(N3CCC(NC(=O)Nc4cc(C)ccc4C)C3)n2)cc(OC)c1OC (centres unmarked) [GSK1379762],Kd,AURKA,1100 nM
same,Kd,AURKB,240 nM
same,Kd,AURKC,200 nM
Nc1nc(-c2nccs2)c(-c2ccnc3ccccc23)s1 [GW693542],Kd,AKT3,> 10000 nM
Cc1ccc(-c2cc(-c3c[nH]nc3-c3ccccn3)ccn2)cc1 [GW684088],Kd,ARK5,> 10000 nM
Cn1cncc1-c1ccc2ncnc(Nc3ccc(OCc4ccccc4)cc3)c2c1 [GW320571],Kd,AURKB,> 10000 nM
COc1ccc(CNC(=O)NC2CCN(c3ccnc(Nc4cc(OC)c(OC)c(OC)c4)n3)C2)cc1 (centres unmarked) [GSK1379748],Kd,AURKB,330 nM
O=c1cc(N2CCOCC2)nc2n(Cc3cccc(Cl)c3Cl)ccn12 [GSK2286295],Kd,AXL,> 10000 nM
Cc1nnc(-c2ccc3occ(-c4ccc(S(C)=O)cc4)c3c2)[nH]1 (centres unmarked),Kd,AMPK-alpha1,> 10000 nM
Cn1ccc2ncnc(Oc3ccc(NC(=O)Nc4ccccc4)cc3)c21,Kd,AURKB,110 nM
same,Kd,AURKC,110 nM
